Source: PubChem
IL1B secr inh: inflammasome signaling inhibition, IL-1 beta readout; THP-1 LPS/ATP IL-1B secretion, AlphaLISA, 16 h; stronger effect = lower value; activity change, % at 57.5 µM; 4.7% of 360,000 active; AID 743279; in the data active = activity change below about -50%; inconclusive = mostly about -30% to -49%; note: % is set by controls: 0 for no effect and ±100 for the full control effect
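THP-1 cells pretreated 1 hr with compounds (up to 57.5 uM final), then stimulated with LPS (250 ng/mL final) plus ATP (1.25 mM final); secreted IL-1B measured by AlphaLISA after 16 hr, decreased signal indicating inhibition.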
KB-V1 cytotox: KB-V1 MDR subline cytotoxicity. KB-V1 MDR cells viability, CellTiter-Glo, 72 h. Potency, µM (doses to about 46.1 µM), usual class: cytotoxic. 3.4% of 400,000 active; note: potency is the fitted concentration of half-maximal effect; % is set by controls: 0 for no effect and ±100 for the full control effect; nearly all actives have a fitted effect of over 60% in size
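KB-V1 cells (P-gp-expressing MDR subline of KB-3-1) in phenol-red-free DMEM with 10% FBS were exposed to library compounds over a concentration series for 72 h at 37 degrees C. Viability read by CellTiter-Glo luminescence; concentration-effect curves fitted after normalization.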
SW480 rereplic: inducers of DNA re-replication in SW480 colon cancer cells; Potency, µM (top dose mostly 46.1 µM), for the others: at the highest dose re-replication activation, most hits filed as activators; AID 624297; 1.8% of 340,000 active; SW480 DNA re-replication, Hoechst DNA content imaging, 48 h; note: potency is the fitted concentration of half-maximal effect; % of control where 0% means no effect; nearly all actives have a fitted effect of over 55% in size
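Per well, 250 cells were exposed to pinned compound for 48 hr. Nuclear DNA was visualised with Hoechst (40 min, 37 C) and total object intensity recorded by fluorescence scanning.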
KB-3-1 tox: KB-3-1 parental cell cytotoxicity. KB-3-1 viability, CellTiter-Glo ATP luminescence, 72 h. Potency, µM (series often up to 46.1 µM), most hits filed as cytotoxic. 1.4% of 400,000 active. AID 1347075; note: potency is the fitted concentration of half-maximal effect; % is set by controls: 0 for no effect and ±100 for the full control effect; nearly all actives have a fitted effect of over 60% in size
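Luminescent ATP read-out (CellTiter-Glo) measures survival of drug-naive KB-3-1 cells after 72 h compound exposure at 37 °C. Titration series was screened from lowest to highest concentration, with DMSO vehicle plates as background controls.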
MCF10A rereplic: induces DNA re-replication in MCF 10a normal breast cells. MCF 10A DNA re-replication, Hoechst nuclear intensity, 48 h. Potency, µM (series often up to 46.1 µM), inactives show at the highest dose activity, positive = re-replication, usual class: activators. 2.9% of 350,000 active. AID 624296; note: potency is the fitted concentration of half-maximal effect; % of control where 0% means no effect; nearly all actives have a fitted effect of over 50% in size
Active calls of the source: *; i = inactive; ? = inconclusive; · = no result shown; [ ] = another dose, or the depositor's remark. This is a sample that favours compounds with a hit; in the whole collection about 9.9% have one here. Unless noted, calls come from the whole dose curve; as a rule, active = well fitted curve in the direction sought with a large enough effect; inconclusive = small, poorly fitted or top-dose-only effect, or another doubt; inactive = no such curve, though single readings can be large; an effect the other way counts as inactive or inconclusive.

SMILES | IL1B secr inh | KB-V1 cytotox | SW480 rereplic | KB-3-1 tox | MCF10A rereplic
Cc1ccc2oc(C(=O)Nc3ccc(S(=O)(=O)Nc4ncccn4)cc3)cc(=O)c2c1 | · | i | · | i | ·
COc1ccccc1C1NC(=O)NC(C)=C1C(=O)OC1CCC(C)CC1 (stereo unspecified) | -13 | i | -1% | i | 0%
O=C(NCC(=O)N1CC=C(c2ccccc2)CC1)c1ccc(OC(F)F)cc1 | 25 | 13µM* | ? | ? | 8.2µM*
CCCOc1ccc(/C=N/NC(=O)CSCc2ccc([N+](=O)[O-])cc2)cc1OCC | -16 | 16µM* | -3% | i | 0%
CC(C)CC(=O)Nc1ccc(C(=O)COC(=O)C2CCC2)cc1 | -1 | ? | -10% | i | 8%
O=C(CN1C(=O)C2CC=CCC2C1=O)Nc1nc(-c2ccc(F)cc2)cs1 (stereo unspecified) | 11 | i | 1% | i | 5%
O=C(CSc1ncn(-c2ccccc2)n1)c1cccs1 | -52* | i | -13% | i | 4%
COc1ccc(-n2c(C)cc(C(=O)CCl)c2C)cc1 | -77* | ? | 2.6µM* | 6.5µM* | 6.5µM*
CCN(C(=O)c1cc2c(=O)n3cccc(C)c3nc2n1CCCOC)C1CCCCC1 | -7 | ? | 29µM* | i | 18µM*
Cc1ccc(C(C)C)c(OCCNS(C)(=O)=O)c1 | 11 | i | -7% | i | -1%
COc1ccc(COc2cc(-c3cccc(OC)c3)nc3ccc(NC(=O)c4ccccc4)cc23)cc1 | 48 | i | 16µM* | 16µM* | 4.6µM*
CC(=O)C1=C(O)C(=O)N(c2cccc(Br)c2)C1c1ccccc1Cl (stereo unspecified) | 12 | i | -3% | ? | ?
CC1CCN(S(=O)(=O)c2ccc(NC(=O)CN3CCN(C)CC3)cc2)CC1 | -5 | i | 0% | i | ?
C=CCNC(=O)c1ccccc1NC(=O)c1ccc(Cl)c(S(=O)(=O)Nc2cc(C)ccc2C)c1 | 26 | 21µM* | -3% | i | -2%
O=C(/C=C/c1cccnc1)c1ccccc1O | -2 | i | -9% | i | 21%
COc1ccc(-c2c(C)nn3c(N4CCN(c5ccccc5F)CC4)cc(C)nc23)cc1OC | · | i | · | i | ·
CCCCn1c(N)c(N(CCOC)C(=O)c2ccc(COc3ccccc3)o2)c(=O)[nH]c1=O | 4 | i | -6% | ? | 1%
O/N=C(/CI)c1ccc2ccccc2c1 | · | i | · | i | ·
Cc1c(C(=O)Nc2ccc(F)cc2F)oc2ccc3c(c12)C(=O)CC(C)(C)O3 | · | i | · | i | ·
O=C(NCC1CCCO1)C(=O)N/N=C/c1cc(Cl)ccc1O (stereo unspecified) | 175 | i | 15µM* | i | 7%
O=C(Nc1nccs1)c1ccc(S(=O)(=O)NCC2CCCCC2)cc1 | -19 | ? | 0% | i | ?
COCCSc1nnc(NC(=O)CCS(=O)(=O)c2ccccc2)s1 | -103* | i | ? | i | ?
C(=C\c1ccccc1)/CN1CCN(C(c2ccccc2)c2ccccc2)CC1 | 16 | i | 0% | i | ?
O=C(CNCCC1=CCCCC1)Nc1ccc(N2CCCCCC2)cc1 | -87* | ? | ? | ? | ?
COc1ccc2nc(N/C(N)=N/C(=S)Nc3cccc(C)c3)nc(C)c2c1 | -56* | i | 15% | ? | 26%
SMILES | IL1B secr inh | KB-V1 cytotox | SW480 rereplic | KB-3-1 tox | MCF10A rereplic
Cc1nccn1-c1ccc(C(F)(F)F)cc1[N+](=O)[O-] | 13 | i | -3% | ? | -13%
Cc1cccc(CCNS(=O)(=O)c2ccc(S(=O)(=O)N3CCCCC3)cc2)c1 | -9 | i | -5% | i | 2%
COC(=O)C1=C(C(=O)OC)[C@@H]2Nc3ccccc3[C@@]23C[C@@H](C(=O)OC)N(C(=O)c2cccs2)C3=N1 | 20 | i | ? | i | ?
CCN(CC)CCCNC1=C(Cl)C(=O)c2ccccc2C1=O | -110* | ? | ? | i | ?
C/C(=N\NC(=O)c1c(Br)c(C)nn1C)c1ccc(NC(=O)c2ccoc2C)cc1 | 13 | i | -189% | i | 13%
CCOC(=O)c1cnc2c(ccc3ccccc32)c1Nc1ccc(C(C)=O)cc1 | · | 16µM* | · | ? | ·
CC(=O)c1ccc(-c2ccc([C@H]3[C@H]4C=CC[C@@H](C)[C@@H]4C(=O)N3Cc3ccccc3)c(F)c2)cc1 | -4 | 21µM* | -17%[9.22 µM] | ? | ?
O=[N+]([O-])c1ccc(N2CCN(S(=O)(=O)c3ccccc3)CC2)c2cccnc12 | 25 | 8.2µM* | 4% | i | 5%[9.22 µM]
Cc1ccc2nc(C)cc(C(=O)OCC(=O)c3ccc(Cl)c([N+](=O)[O-])c3)c2c1 | -68* | i | -1% | i | ?
NC(=O)Cn1c(=O)n(CCC(=O)NCCSCc2ccccc2)c(=O)c2ccccc21 | 19 | i | -6% | i | 7%
COc1ccc(C(=O)NNC2=Nc3cccc4cccc2c34)cc1 | 8 | ? | 7% | i | ?
COc1ccc(C(=O)CSc2nnc(Cc3ccccc3)o2)cc1 | -9 | i | 7% | i | -8%
O=C(Nc1c[nH]c(=O)[nH]c1=O)c1ccccc1Cl | 11 | 16µM* | -2% | ? | ?
COc1ccccc1N1CCN(C(=O)C2c3ccccc3Oc3ccccc32)CC1 | 24 | 2.6µM* | 5.8µM* | 1.8µM* | 1.8µM*
O=C(Nc1cccc(S(=O)(=O)NC2=NCCC2)c1)c1c(F)cccc1Cl | 3 | i | -7% | i | -1%
O=C(c1ccccc1Br)N1CCN(c2ccccn2)CC1 | 8 | i | -1% | i | 1%
CC(=O)c1c(C)[nH]c(C(=O)Nc2nc(-c3ccc(Cl)cc3)cs2)c1C | 6 | ? | -9% | ? | 23µM*
COc1ccc(NC(=O)c2cccc(S(=O)(=O)NCc3ccccc3)c2)cc1S(N)(=O)=O | 18 | i | ? | i | 3%
Cc1ccccc1CSCC(=O)c1c(N)n(CC(C)C)c(=O)n(C)c1=O | -7 | 18µM* | -7% | ? | 15%
CN(CC(=O)Nc1ccccc1Cl)C(=O)CSc1nc2ccccc2s1 | -2 | 16µM* | 2% | i | -3%
CSc1ccccc1NC(=O)c1ccccc1N(Cc1ccccc1)S(C)(=O)=O | -3 | 9.2µM* | -3% | i | 0%
Cc1ccc(Cl)cc1NC(=O)c1cccc(OC(F)F)c1 | -5 | 18µM* | -4% | i | 13%
